An excerpt weighted towards active compounds, which were near 2.3% of everything screened.
A549 viability – Nrf2 qHTS screen for inhibitors: counterscreen for cytotoxicity | A549 ARE-Fluc cells, CellTiter-Fluor viability, 18-24 h | Potency, µM (top dose mostly 46 µM), without a hit: at the top dose activity change, negative = cytotoxicity, hits mostly inhibitors | actives 0.16% (n = 390,000) | AID 504648, 2011; further: potency means the concentration at half of the fitted maximal effect; on the % scale 0 is the no-effect control and ±100 the full control effect
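Cytotoxicity counterscreen: CellTiter-Fluor fluorescence was measured in A549 ARE_Fluc cells after 18-24 h of compound exposure in a concentration series. The subsequent BugLite luminescent read reports ARE-luciferase activity.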
IL2 activator – qHTS of IL-2 Activators | IL-2 activation reporter assay, cell-based qHTS; stimulated with anti-CD3/CD4/CD28 beads; in transgenic mouse T cells | activation, % (series mostly up to about 46 µM) | actives 0.065% (n = 360,000); in the data active means activation above about 50%; inconclusive means mostly about 30% to 49%; further: 0% is about no effect
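Quantitative HTS in unstimulated transgenic mouse T cells, with memory T cells as non-tolerant control and PMA/ionomycin as tolerance-bypass control. Compound pretreatment lasted 60 minutes before 18 h bead stimulation; EGFP/DsRed fluorescence read.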
Nrf2 inh – Nrf2 qHTS screen for inhibitors; A549 ARE-Fluc reporter, luciferase luminescence, 18-24 h; Potency, µM (highest dose often 46 µM), for the others: at the top dose activity change, negative = inhibition, most hits filed as inhibitors; actives 2.1% (n = 360,000); further: potency means the concentration at half of the fitted maximal effect; on the % scale 0 is the no-effect control and ±100 the full control effect; nearly all actives have a fitted effect of over 60% in size
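In this cell-based qHTS, ARE-driven firefly luciferase in A549 cells reports Nrf2 activity; the luminescent signal after BugLite lysis is the measured value, with a prior CellTiter-Fluor read for cell health.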
Nrf2 ARE act – qHTS of Nrf2 Activators | AREc32 ARE-luciferase reporter (MCF7-derived line), luminescence, 24 h | AID 624171, 2012 | actives 0.31% (n = 410,000) | Potency, µM (doses to about 46.1 µM), for inactives: at the highest dose activation, actives largely listed as activators; further: potency means the concentration at half of the fitted maximal effect; % of control where 0% means no effect; nearly all actives have a fitted effect of over 65% in size
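Luminescent ARE reporter assay in AREc32_Fluc cells: overnight plating at 37 deg C, 24 hr compound incubation, Steady-Glo added, 30 min RT before reading.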
The depositor's hits bear a star; ? = inconclusive; . = no result shown; [ ] = dose if it differs, or a comment. Unless noted, the call rests on the fitted dose curve; in most records, active means well fitted curve in the direction sought with a large enough effect; inconclusive means small, poorly fitted or top-dose-only effect, or another doubt; inactive means no such curve, though single readings can be large; an effect the other way counts as inactive or inconclusive.

SMILES	A549 viability	IL2 activator	Nrf2 inh	Nrf2 ARE act
COC(=O)c1ccc(Cn2cnc3c(cnn3-c3ccc(F)cc3)c2=O)o1	-1%	0	2%	0%
CN(C)c1ccc(CNC(=O)CN2C(=O)C3CCCCN3c3ccc(C(=O)N4CCCC4)cc32)cc1 (stereo not given)	19%	.	.	0%
c1csc(-c2nnc(N3CCOCC3)c3ccccc23)c1	2%	0	?	-1%
COc1ccc(NC(=S)N(CCc2c(C)[nH]c3ccc(C)cc23)Cc2cccnc2)cc1	?	-2	21µM*	5%
COc1ccc(NC(=O)c2c(C)nn(Cc3ccccc3)c2Cl)cc1S(=O)(=O)N1CCOCC1	-18%	-1	21µM*	1%
Cc1cc(NC(=O)c2ccc(Cl)c(S(=O)(=O)N3CCCCC3)c2)no1	-16%	-3	23µM*	0%
Cc1ccc(NC(=O)c2cnc(N3CCN(c4ccccn4)CC3)c3ccccc23)c(Br)c1	-12%	-1	15µM*	-1%
COc1ccc(S(=O)(=O)Nc2cccc(N(C)S(C)(=O)=O)c2)cc1Br	-18%	-3	18µM*	3%
Cc1noc2ncnc(N3CCCC(C(=O)NCCC(C)C)C3)c12 (stereo not given)	0%	.	23µM*	0%
Cn1c(SCc2ccc(F)cc2)nc2ccc(C(=O)NCc3cccc(Cl)c3)cc21	-6%	.	21µM*	0%
COCCCNc1nc(NCc2ccc(C)cc2)c2cnn(C)c2n1	2%	.	.	1%
O=C(Nc1nc(-c2ccc(Cl)cc2)cs1)c1cccnc1	-1%	0	?	0%
CCN1/C(=C/c2ccc3cc(C)ccc3[n+]2CC)Sc2cc(C)c(C)cc21	?	1	1.3µM*	-1%
CCN(C(=O)Cn1c(=O)n(-c2ccccc2)c(=O)c2ccc(C(=O)NCc3ccc4c(c3)OCO4)cc21)c1cccc(C)c1	0%	.	?	0%
C[C@H](NC(=O)c1[nH]cnc1C(=O)Nc1ccc(Cl)cc1)c1ccccc1	-10%	0	18µM*	0%
O=C(Nc1nnc(-c2ccccc2Cl)o1)c1ccco1	2%	5	.	13µM*
O=C(Nc1ccc2oc(-c3cccnc3)nc2c1)c1ccc(-c2ccccc2)o1	-6%	.	13µM*	9%
CCCCCC(=O)NNC(=S)NC(=O)c1cccc([N+](=O)[O-])c1	-3%	0	4%	0%
Cc1ccc(NC(=O)c2ccc(F)c(S(=O)(=O)N3CCOCC3)c2)cc1F	-23%	-1	13µM*	2%
Cc1cc(=O)oc2c1ccc1oc(/C(=N/O)c3ccccc3)c(C)c12	-2%	-2	?	-1%
CCOc1ccc(OCC)c(NC(=O)CN(c2ccc(C)cc2)S(=O)(=O)c2c(C)noc2C)c1	-8%	-1	-25%	-1%
O=C(Nc1ccc(Cl)cc1)c1ccc(Br)cc1F	0%	-1	?	-1%
Cc1cc(C)cc(NC(=O)c2ccc(S(=O)(=O)NCc3cccnc3)cc2)c1	1%	2	-16%	4%
COc1ccccc1C(=O)NNC(=S)NC(=O)c1cc(OC)c(OC)c(OC)c1	-12%	1	?	0%
COc1ccc(NC(=O)CN2C(=O)c3cccnc3Sc3ccccc32)cc1OC	-4%	.	26%	8%
SMILES	A549 viability	IL2 activator	Nrf2 inh	Nrf2 ARE act
O=C(N/N=C/c1cc2c(cc1[N+](=O)[O-])OCO2)c1ccc2c(c1)OCO2	0%	1	-3%	0%
CCCc1nc2ccccc2c(C(=O)OCC(=O)NCc2ccc3c(c2)OCO3)c1CC	?	-1	21µM*	-1%
Cc1ccc(-c2nc3ccccc3n3nnnc23)cc1	7%	1	?	1%
CC(=O)c1ccc(OCCCC(=O)Nc2ccc(C)c(S(=O)(=O)N3CCCCC3)c2)cc1	-29%	-5	18µM*	3%
Cc1csc(-c2ccc3cc(Cl)cc(Cl)c3n2)n1	.	0	.	2.5µM*
CCCCCn1c(CN(C)Cc2ccccc2)nc2c1c(=O)n(C)c(=O)n2C	-20%	-4	18µM*	0%
Nc1c(C(=O)N/N=C/c2ccccc2Cl)oc2nc(-c3ccccc3)cc(-c3ccco3)c12	6%	10	?	11%
CC1CCN(S(=O)(=O)c2ccc(C(=O)Nc3nnc(C4CC4)o3)cc2)CC1	?	-1	12µM*	-1%
N#C/C(=C/c1ccc(N2CCCC2)c([N+](=O)[O-])c1)c1nc2ccccc2[nH]1	-2%	-1	27%	0%

Bioassay records from PubChem.
